Results from PubChem BioAssay (NCI).
This is part of a sample that, as a whole, favours compounds with a hit. Of some 79,000 tested, about 15% had one in any assay. The source made the active and inactive calls. Cut-off read from the data, not from the text of the source: active = growth inhibition above about 70%; inactive = the rest.

How the values were obtained:
[1] = NCI Yeast Anticancer Drug Screen. Data for the wt2 strain (AID 169);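 note: 0% = growth of vehicle-treated yeast cultures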; details: S. cerevisiae wt2 strain growth inhibition, active compounds read high
Method in brief: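 Inhibition of yeast growth was determined after compound treatment, normalised to controls receiving only vehicle.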

[2] = NCI Yeast Anticancer Drug Screen. Data for the mlh1 strain (AID 171);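 note: 0% = growth of vehicle-treated control cultures of the same strain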; details: S. cerevisiae mlh1 strain growth inhibition, active compounds read high
Method in brief: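 Vehicle-normalised growth inhibition of a repair- or checkpoint-altered yeast strain following compound treatment.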

[3] = NCI Yeast Anticancer Drug Screen. Data for the sgs1 strain (AID 173);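 note: 0% = growth of vehicle-only control cultures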; details: S. cerevisiae sgs1 mutant, active compounds read high
Method in brief: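 Screen format: yeast with repair or checkpoint alterations, compound exposure, growth read relative to vehicle.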

[4] = NCI Yeast Anticancer Drug Screen. Data for the mlh1 rad18 strain (AID 175); details: S. cerevisiae mlh1 rad18 strain growth inhibition, active compounds read high
Method in brief: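 Vehicle-treated cultures served as the reference for growth inhibition in a yeast strain carrying DNA damage repair alterations exposed to each compound.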

[5] = NCI Yeast Anticancer Drug Screen. Data for the rad18 strain (AID 177); details: S. cerevisiae rad18 mutant growth inhibition, active compounds read high
Method in brief: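 Test articles were incubated with altered yeast defective in DNA damage repair. Results are given as inhibition of growth versus vehicle.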

[6] = NCI Yeast Anticancer Drug Screen. Data for the rad52 strain (AID 147);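 note: 0% = growth of vehicle-treated control cultures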; details: S. cerevisiae rad52 mutant growth inhibition, active compounds read high
Method in brief: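 Vehicle-treated cultures served as the reference for growth inhibition of compound-exposed yeast bearing a DNA repair mutation.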

[7] = NCI Yeast Anticancer Drug Screen. Data for the wt1 strain (AID 149);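 note: 0% = growth of vehicle-treated wt1 cultures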; details: S. cerevisiae wt1 strain (SPY 50644) growth inhibition, active compounds read high
Method in brief: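 Vehicle-normalised growth inhibition; strain wt1; compound exposure.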

[8] = NCI Yeast Anticancer Drug Screen. Data for the rad50EPP+ strain (AID 151);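 note: 0% = growth of vehicle-treated control cultures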; details: S. cerevisiae rad50 mutant strain, active compounds read high
Method in brief: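 In this screen, rad50EPP+ yeast were exposed to compounds. Growth inhibition was scored against vehicle-treated controls.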

[9] = NCI Yeast Anticancer Drug Screen. Data for the mgt1 strain (AID 153); details: S. cerevisiae mgt1 mutant growth inhibition, active compounds read high
Method in brief: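 mgt1 strain exposed; growth vs vehicle control recorded as inhibition.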

[10] = NCI Yeast Anticancer Drug Screen. Data for the rad50 strain (AID 155);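 note: 0% = growth of vehicle-only cultures of the same strain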; details: S. cerevisiae rad50 strain growth inhibition, active compounds read high
Method in brief: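 A DNA repair-deficient yeast mutant serves as the test organism; compound-induced growth inhibition is calculated against vehicle-treated cells.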

[11] = NCI Yeast Anticancer Drug Screen. Data for the mec2-1 strain (AID 157); details: S. cerevisiae mec2-1 strain, active compounds read high
Method in brief: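 Vehicle-treated cultures served as reference for growth inhibition of compound-exposed mec2-1 yeast.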

[12] = NCI Yeast Anticancer Drug Screen. Data for the rad14 strain (AID 159);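 note: 0% = growth of vehicle-treated control cultures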; details: S. cerevisiae rad14 strain growth inhibition, active compounds read high
Method in brief: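 Vehicle-treated cultures served as the baseline for growth inhibition of a DNA repair-mutant yeast strain exposed to each compound.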

[13] = NCI Yeast Anticancer Drug Screen. Data for the sgs1 mgt1 strain (AID 161);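 note: 0% = growth of cultures given vehicle only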; details: S. cerevisiae sgs1 mgt1 strain, active compounds read high
Method in brief: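 Mutant yeast exposed to compound; growth scored against vehicle-only wells.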

[14] = NCI Yeast Anticancer Drug Screen. Data for the CLN2oe strain (AID 163);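 note: 0% = growth of vehicle-only control cultures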; details: S. cerevisiae CLN2oe strain, active compounds read high
Method in brief: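 Inhibition relative to vehicle-treated yeast is reported. Cells: strain with genetic alteration in cell-cycle control, grown with compound.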

[15] = NCI Yeast Anticancer Drug Screen. Data for the cln2 rad14 strain (AID 165);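 note: 0% = growth equal to vehicle treated cultures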; details: S. cerevisiae cln2 rad14 strain, active compounds read high
Method in brief: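 Each compound was tested on cln2 rad14 yeast. Inhibition of growth was calculated against vehicle-exposed controls.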

[16] = NCI Yeast Anticancer Drug Screen. Data for the bub3 strain (AID 167); details: S. cerevisiae bub3 mutant strain, active compounds read high
Method in brief: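 Inhibition values come from growth of compound-treated mutant yeast normalised to vehicle-treated controls.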

[17] = at 5.0 µM (retest, dose inferred, filed as 0.5)
[18] = at 50.0 µM (retest, dose inferred, filed as 5.0)

Measured: growth inhibition

Oc1cccc2cc(Cl)cnc12
active: [1]; at 33.0 µM 96% | [1]; at 100.0 µM 98% | [2]; at 33.0 µM 96% | [2]; at 100.0 µM 97% | [3]; at 33.0 µM 97% | [3]; at 100.0 µM 98% | [4]; at 50.0 µM 91.2% | [5]; at 33.0 µM 96% | [5]; at 100.0 µM 97%
inactive: [1]; at 1.2 µM -31% | [1]; at 3.7 µM -26% | [1]; at 11.0 µM 1% | [2]; at 1.2 µM -22% | [2]; at 3.7 µM -42% | [2]; at 11.0 µM 3% | [3]; at 1.2 µM -47% | [3]; at 3.7 µM -43% | [3]; at 11.0 µM 46% | [4]; [17] 44% | [4]; [18] 50% | [5]; at 1.2 µM -11% | [5]; at 3.7 µM -4% | [5]; at 11.0 µM 60%

COC(=O)Oc1cc(Cl)c(Cl)cc1Cl
inactive: [6]; at 1.2 µM 0% | [6]; at 3.7 µM 0% | [6]; at 11.0 µM -1% | [6]; at 33.0 µM 4% | [6]; at 100.0 µM 9% | [7]; at 1.2 µM -1% | [7]; at 3.7 µM -2% | [7]; at 11.0 µM -3% | [7]; at 33.0 µM -4% | [7]; at 100.0 µM 0% | [8]; at 1.2 µM -1% | [8]; at 3.7 µM 0% | [8]; at 11.0 µM 7% | [8]; at 33.0 µM 2% | [8]; at 100.0 µM 1% | [9]; at 1.2 µM -1% | [9]; at 3.7 µM 0% | [9]; at 11.0 µM 1% | [9]; at 33.0 µM -3% | [9]; at 100.0 µM 1% | [10]; at 1.2 µM 0% | [10]; at 3.7 µM 0% | [10]; [17] 4% | [10]; at 11.0 µM -1% | [10]; at 33.0 µM 2% | [10]; [18] -5% | [10]; at 50.0 µM 30.8% | [10]; at 100.0 µM 10% | [11]; at 1.2 µM 0% | [11]; at 3.7 µM 4% | [11]; [17] -4% | [11]; at 11.0 µM 3% | [11]; at 33.0 µM 5% | [11]; [18] 23% | [11]; at 50.0 µM 21.4% | [11]; at 100.0 µM 8% | [12]; at 1.2 µM 0% | [12]; at 3.7 µM 0% | [12]; at 11.0 µM 2% | [12]; at 33.0 µM 5% | [12]; at 100.0 µM 9% | [13]; [17] 3% | [13]; [18] 1% | [13]; at 50.0 µM 30.1% | [14]; at 1.2 µM -4% | [14]; at 3.7 µM -3% | [14]; at 11.0 µM -7% | [14]; at 33.0 µM -6% | [14]; at 100.0 µM -4% | [15]; [17] 3% | [15]; [18] 52% | [15]; at 50.0 µM 22.6% | [16]; at 1.2 µM 1% | [16]; at 3.7 µM 3% | [16]; [17] 12% | [16]; at 11.0 µM 1% | [16]; at 33.0 µM 3% | [16]; [18] 4% | [16]; at 50.0 µM 36% | [16]; at 100.0 µM 3% | [1]; at 1.2 µM 0% | [1]; at 3.7 µM -2% | [1]; at 11.0 µM -2% | [1]; at 33.0 µM -2% | [1]; at 100.0 µM -1% | [2]; at 1.2 µM 1% | [2]; at 3.7 µM -2% | [2]; at 11.0 µM -7% | [2]; at 33.0 µM 3% | [2]; at 100.0 µM 13% | [3]; at 1.2 µM 0% | [3]; at 3.7 µM 0% | [3]; at 11.0 µM 1% | [3]; at 33.0 µM 3% | [3]; at 100.0 µM 10% | [4]; [17] 7% | [4]; [18] 19% | [4]; at 50.0 µM 11.8% | [5]; at 1.2 µM 0% | [5]; at 3.7 µM 5% | [5]; at 11.0 µM 6% | [5]; at 33.0 µM 9% | [5]; at 100.0 µM 20%
